Reference: the supplement of paper PMC6897291

System: RIVA
Assay: growth inhibition by drug plus 177Lu-lilotomab satetraxetan (1 - RLU/untreated control) (fraction); higher = stronger inhibition
Conditions: 177Lu-lilotomab satetraxetan 0.5 ug/ml
Experimental: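 RIVA (RI-1) ABC-DLBCL cells were pretreated or not for 18 h with 0.5 ug/ml 177Lu-lilotomab satetraxetan (600 MBq/mg), washed and seeded (3000 cells/well) on 384-well plates pre-printed with the Selleck Cambridge Cancer Compound library. Viability was read by RealTime-Glo luminescence on days 3-6 after seeding. Effect = 1 - RLU/mean RLU of the 48 untreated no-drug control wells per plate; Bliss score = (M-E)/(1-Fa).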

SMILES | growth inhibition by drug plus 177Lu-lilotomab satetraxetan (10 nM, time (day): 3) | growth inhibition by drug plus 177Lu-lilotomab satetraxetan (10 nM, time (day): 4) | growth inhibition by drug plus 177Lu-lilotomab satetraxetan (10 nM, time (day): 5) | growth inhibition by drug plus 177Lu-lilotomab satetraxetan (10 nM, time (day): 6) | growth inhibition by drug plus 177Lu-lilotomab satetraxetan (100 nM, time (day): 3) | growth inhibition by drug plus 177Lu-lilotomab satetraxetan (100 nM, time (day): 4) | growth inhibition by drug plus 177Lu-lilotomab satetraxetan (100 nM, time (day): 5) | growth inhibition by drug plus 177Lu-lilotomab satetraxetan (100 nM, time (day): 6)
CC(=O)Nc1ccc(OC[C@](C)(O)C(=O)Nc2ccc([N+](=O)[O-])c(C(F)(F)F)c2)cc1 [Andarine (GTX-007)] | 0.585 | 0.603 | 0.615 | 0.608 | 0.404 | 0.5 | 0.511 | 0.533
O=C(O)c1nn(Cc2ccc(Cl)cc2Cl)c2ccccc12 [Lonidamine] | 0.616 | 0.624 | 0.644 | 0.656 | 0.309 | 0.446 | 0.459 | 0.45
CC(C)[C@]12O[C@H]1[C@@H]1O[C@]13[C@]1(O[C@H]1C[C@H]1C4=C(CC[C@@]13C)C(=O)OC4)[C@@H]2O [Triptolide] | 0.648 | 0.885 | 0.928 | 0.948 | 0.941 | 0.967 | 0.979 | 0.984
Cn1cc(C2=C(c3cn(C4CCN(Cc5ccccn5)CC4)c4ccccc34)C(=O)NC2=O)c2ccccc21 | 0.515 | 0.546 | 0.557 | 0.564 | 0.356 | 0.435 | 0.443 | 0.436
Cc1cc2c(C(C)C)c(O)c(O)c(C=O)c2c(O)c1-c1c(C)cc2c(C(C)C)c(O)c(O)c(C=O)c2c1O [Gossypol] | 0.354 | 0.475 | 0.501 | 0.51 | 0.233 | 0.353 | 0.38 | 0.364
